Test results: PubChem BioAssay (EPA / NIEHS)
Results filed as inconclusive are left out. The source made the active and inactive calls. How the source made its calls, unless noted: active means hit-call score of the fitted dose curve at least 0.9, where 1 is the maximum; inconclusive means response in the unintended direction; inactive means score below 0.9.

Experiments:
[1] = CEETOX_H295R_ANDR: CeeTox H295R High-throughput Steroidogenesis Assay for Androstenedione (ANDR) (AID 2283436; active means hit-call score of the fitted dose curve at least 0.9, where 1 is the maximum; inactive means score below 0.9); conditions: actives raise or lower the signal
In short: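 Medium from 48 h chemical-treated H295R adrenal cells was extracted with MTBE and androstenedione measured by LC-MS/MS. Activity was fit in both directions relative to DMSO. Cytotoxic concentrations were re-tested after dilution until MTT viability reached ≥70%.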

[2] = CEETOX_H295R_TESTO: CeeTox H295R High-throughput Steroidogenesis Assay for Testosterone (TESTO) (AID 2283457; active means hit-call score of the fitted dose curve at least 0.9, where 1 is the maximum; inactive means score below 0.9;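 further: cells exposed to chemicals for 48 h before medium collection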); conditions: actives raise or lower the signal
In short: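 Testosterone synthesis is assessed in human adrenocortical H295R cells after 48 h of chemical exposure, using HPLC-MS/MS of extracted medium. Activity is fitted in both directions against DMSO control.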

[3] = molecular target: chicken Estrogen Receptor (ESR1), ESR1 (gene 396099) (UniProt P06212); test: ATG_chERa_XSP1: Attagene TRANS-FACTORIAL Multi-Species (XSP1) HepG2 Assay for chicken Estrogen Receptor (ESR1) (AID 2283779)
In short: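 Trans-activation of an exogenous chicken ERα–Gal4 chimera read as reporter transcript (RT-PCR, fluorescent labeling, capillary electrophoresis) after 24 h compound exposure of transfected HepG2; medium held 3 nM 6-alpha-fluorotestosterone. Positive-direction fit against DMSO.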

[4] = system: turtle Estrogen Receptor (ESR1), gene 101933533; test: ATG_trERa_XSP1: Attagene TRANS-FACTORIAL Multi-Species (XSP1) HepG2 Assay for turtle Estrogen Receptor (ESR1) (AID 2283781)
In short: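 Transactivation measured 24 h post-dose as reporter mRNA (RT-PCR, fluorescent capillary electrophoresis) from an NR-Gal4 turtle ER construct in HepG2. Medium included 3 nM 6-alpha-fluorotestosterone; increase over DMSO fitted.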

[5] = molecular target: zebrafish Thyroid Hormone Receptor alpha (TRa), thraa (gene 30670) (UniProt Q98867); test: ATG_zfTRa_XSP1: Attagene TRANS-FACTORIAL Multi-Species (XSP1) HepG2 Assay for zebrafish Thyroid Hormone Receptor alpha (TRa) (AID 2283807)
In short: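 Reporter transcripts driven by a chimeric zebrafish TRa–Gal4 protein were measured by RT-PCR with fluorescent labelling and capillary electrophoresis. These came from transiently transfected HepG2 cells after 24 h chemical exposure, with 3 nM 6-alpha-fluorotestosterone added; baseline was DMSO.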

[6] = system: zebrafish Estrogen Receptor (ER2b), gene 317733; test: ATG_zfER2b_XSP2: Attagene TRANS-FACTORIAL Multi-Species (XSP2) HepG2 Assay for zebrafish Estrogen Receptor (ER2b) (AID 2283823);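 further: fitted upward as reporter gain over DMSO so potency reflects activation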
In short: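 In this multiplexed trans-activation format, HepG2 cells expressing exogenous NR-Gal4 fusions drive GAL4-UAS reporters. Exposure lasts 24 h, and reporter mRNA induction is read by RT-PCR with capillary electrophoresis detection.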

[7] = ATG_M_32_XSP2: Attagene TRANS-FACTORIAL Multi-Species (XSP2) HepG2 Assay for M19 Transcription Factor (Internal Marker) (AID 2283826)
In short: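 Total RNA is taken from compound-treated HepG2 cells after 24 h and reverse-transcribed; reporter cDNA is PCR-amplified, end-labelled with 6-FAM, digested with HpaI for 2h at 37 C and sized by capillary electrophoresis. Activity is fitted in the positive direction against DMSO.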

[8] = molecular target: zebrafish Thyroid Hormone Receptor alpha (TRa), thraa (gene 30670) (UniProt Q98867); test: ATG_zfTRa_XSP2: Attagene TRANS-FACTORIAL Multi-Species (XSP1) HepG2 Assay for zebrafish Thyroid Hormone Receptor alpha (TRa) (AID 2283832);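 further: actives raise zebrafish TRa-Gal4 reporter transcript above DMSO baseline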
In short: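 Multiplexed TRANS reporter format in HepG2; the medium also contained 3 nM 6-alpha-fluorotestosterone and 1.5 nM norgestrel. Reporter mRNA after 24 h read by RT-PCR and capillary electrophoresis, scored as induction over DMSO.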

[9] = molecular target: human Thyroid hormone Receptor beta (TRb), THRB (gene 7068) (UniProt P10828); test: ATG_hTRb_XSP2: Attagene TRANS-FACTORIAL Multi-Species (XSP2) HepG2 Assay for human Thyroid hormone Receptor beta (TRb) (AID 2283840);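 further: actives raise reporter mRNA so potency reflects agonist-like gain of signal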
In short: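 In this cell-based multiplex, HepG2 liver cells carrying transfected GAL4-UAS reporter constructs are exposed to chemical for 24 hours, then reporter transcripts are measured by RT-PCR with capillary electrophoresis, scored as gain of signal against DMSO.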

[10] = system: IYD (gene 389434); test: CCTE_GLTED_hIYD: CCTE's human Iodotyrosine Deiodinase (xIYD) Inhibition Assay, Great Lakes Toxicology and Ecology Division (GLTED) Lab (AID 2284317);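 further: cell-free human IYD enzyme made in baculovirus insect cells; iodide freed from monoiodotyrosine measured by cerium arsenite color change at 420 nm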
In short: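 Iodide liberated from monoiodotyrosine by baculovirus-expressed human IYD over 3 h was determined colorimetrically (Sandell-Kolthoff, 420 nm) after Dowex separation; inhibition is loss of signal versus DMSO.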

[11] = molecular target: human Phosphatase and Tensin Homolog (PTEN), PTEN (gene 5728) (UniProt P60484); test: NVS_ENZ_hPTEN: NovaScreen (NVS) Enzymatic Assay for human Phosphatase and Tensin Homolog (PTEN) (AID 2283203)
In short: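 Loss of fluorescent product signal after mobility-shift separation reports PTEN activity, recombinant human enzyme, 1 h after compound addition. Single 25 uM duplicate screen, then concentration-response on actives; DMSO baseline.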

[12] = molecular target: sheep Cyclooxygenase-2 (Cox2), PTGS2 (gene 443460) (UniProt P79208); test: NVS_ENZ_oCOX2: NovaScreen (NVS) Enzymatic Assay for sheep Cyclooxygenase-2 (Cox2) (AID 2283231)
In short: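 Colorimetric absorbance read-out of COX activity, taken 0.66 hour post-dosing, using native protein from sheep placenta. Single-concentration duplicate screen (25 uM), then singleton concentration-response up to 50 uM for actives.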

[13] = molecular target: Estrogen receptor (Homo sapiens) + Estrogen receptor beta (Homo sapiens) (UniProt P03372+Q92731); test: OT_ER_ERaERb_0480: Odyssey Thera (OT) 8-hour HEK293T Protein-Complementation Assay for Estrogen Receptor-alpha/-beta Heterodimer (AID 2283352)
In short: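 Increase in mean fluorescence intensity, measured by laser scanning plate cytometry, reported ER-alpha/ER-beta LBD complementation in HEK293T cells after 8 h chemical exposure. DMSO served as baseline; basal signal is low, punctate and cytoplasmic.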

[14] = molecular target: mouse Estrogen Receptor alpha (Era), Esr1 (gene 13982) (UniProt P19785); test: NVS_NR_mERa: NovaScreen (NVS) Nuclear Receptor Binding Assay for mouse Estrogen Receptor alpha (Era) (AID 2283378);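 further: hit means loss of bound radioligand signal relative to DMSO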
In short: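 Test chemicals competed against a specific radioligand for binding to cell-free mouse Era. Duplicate wells at 25 uM were read 18 hours later by filter-based radiodetection, with loss of signal against DMSO scored as activity.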

[15] = STM_H9_OrnCyssISnorm_ratio: Stemina devTOX quickPredict H9 human embryonic stem cell (hESC)-based Assay for Ornithine (ORN):Cystine (CYSS) Ratio (AID 2283714)
In short: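 Ratio of internal-standard-normalized ornithine to cystine, measured by UPLC-HRMS in spent media from the last 24 h. H9 cells kept pluripotent, dosed 72 h with daily media and compound renewal; DMSO 0.1% serves as baseline.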

[16] = molecular target: PGR (gene 5241) (UniProt P06401); test: NVS_NR_hPR: NovaScreen (NVS) Nuclear Receptor Binding Assay for human Progestron Receptor (PR) (AID 2283360);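 further: active means loss of bound radioligand signal versus DMSO baseline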
In short: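 Cell-free radioligand binding using receptor protein extracted from T47D cells, read by scintillation counting 18 hours after dosing. Loss of signal relative to DMSO baseline indicates displacement; primary screen single concentration 25 uM in duplicate, actives followed in concentration series.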

[17] = IUF_NPC1b_proliferation_BrdU_72hr: Leibniz Research Institute for Environmental Medicine (IUF) 72-hour Neural Progenitor Cell Bromodeoxyuridine (BrdU) Proliferation Assay (NPC1b) (AID 2284207; active means hit-call score of the fitted dose curve at least 0.9, where 1 is the maximum; inactive means score below 0.9)
In short: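 Human fetal cortex-derived (GW 16-19) neural progenitor spheres, 0.25-0.35 mm, one per well in EGF/FGF proliferation medium, exposed to compound for 72 h at 37C, pH 7.2-7.6. BrdU incorporation over the final 16 h read by luminescence ELISA, relative to DMSO.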

Sequence of zebrafish Thyroid Hormone Receptor alpha (TRa), thraa (gene 30670) (Q98867 whole entry, looked up, the tested form may be a part): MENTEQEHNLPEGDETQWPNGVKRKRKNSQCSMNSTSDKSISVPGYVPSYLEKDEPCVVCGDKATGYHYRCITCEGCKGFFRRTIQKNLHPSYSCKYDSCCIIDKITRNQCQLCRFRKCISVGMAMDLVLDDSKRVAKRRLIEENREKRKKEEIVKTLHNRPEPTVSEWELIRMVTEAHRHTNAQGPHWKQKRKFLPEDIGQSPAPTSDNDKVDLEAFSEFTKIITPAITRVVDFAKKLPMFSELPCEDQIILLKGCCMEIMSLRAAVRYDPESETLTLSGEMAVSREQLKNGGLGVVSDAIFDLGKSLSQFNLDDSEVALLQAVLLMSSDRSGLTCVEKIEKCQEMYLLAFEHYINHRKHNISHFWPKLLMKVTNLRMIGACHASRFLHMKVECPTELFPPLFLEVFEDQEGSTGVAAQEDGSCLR
Sequence of mouse Estrogen Receptor alpha (Era), Esr1 (gene 13982) (P19785 whole entry, looked up): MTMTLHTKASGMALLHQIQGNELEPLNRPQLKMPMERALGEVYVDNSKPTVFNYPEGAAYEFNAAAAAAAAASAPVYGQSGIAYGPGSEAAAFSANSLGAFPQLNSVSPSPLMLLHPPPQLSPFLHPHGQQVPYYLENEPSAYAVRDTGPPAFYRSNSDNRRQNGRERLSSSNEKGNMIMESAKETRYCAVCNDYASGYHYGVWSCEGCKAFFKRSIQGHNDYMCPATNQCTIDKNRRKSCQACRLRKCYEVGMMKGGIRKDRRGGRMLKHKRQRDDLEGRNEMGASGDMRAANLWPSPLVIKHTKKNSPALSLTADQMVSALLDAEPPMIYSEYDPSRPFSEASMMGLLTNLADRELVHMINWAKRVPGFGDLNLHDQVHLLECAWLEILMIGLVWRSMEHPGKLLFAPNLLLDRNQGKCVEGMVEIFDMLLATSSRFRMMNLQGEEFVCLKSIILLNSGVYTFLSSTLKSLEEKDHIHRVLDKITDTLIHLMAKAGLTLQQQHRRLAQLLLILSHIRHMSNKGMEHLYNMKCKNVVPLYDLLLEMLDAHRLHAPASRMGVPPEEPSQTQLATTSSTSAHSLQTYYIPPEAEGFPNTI
Sequence of PGR (gene 5241) (P06401 whole entry, looked up): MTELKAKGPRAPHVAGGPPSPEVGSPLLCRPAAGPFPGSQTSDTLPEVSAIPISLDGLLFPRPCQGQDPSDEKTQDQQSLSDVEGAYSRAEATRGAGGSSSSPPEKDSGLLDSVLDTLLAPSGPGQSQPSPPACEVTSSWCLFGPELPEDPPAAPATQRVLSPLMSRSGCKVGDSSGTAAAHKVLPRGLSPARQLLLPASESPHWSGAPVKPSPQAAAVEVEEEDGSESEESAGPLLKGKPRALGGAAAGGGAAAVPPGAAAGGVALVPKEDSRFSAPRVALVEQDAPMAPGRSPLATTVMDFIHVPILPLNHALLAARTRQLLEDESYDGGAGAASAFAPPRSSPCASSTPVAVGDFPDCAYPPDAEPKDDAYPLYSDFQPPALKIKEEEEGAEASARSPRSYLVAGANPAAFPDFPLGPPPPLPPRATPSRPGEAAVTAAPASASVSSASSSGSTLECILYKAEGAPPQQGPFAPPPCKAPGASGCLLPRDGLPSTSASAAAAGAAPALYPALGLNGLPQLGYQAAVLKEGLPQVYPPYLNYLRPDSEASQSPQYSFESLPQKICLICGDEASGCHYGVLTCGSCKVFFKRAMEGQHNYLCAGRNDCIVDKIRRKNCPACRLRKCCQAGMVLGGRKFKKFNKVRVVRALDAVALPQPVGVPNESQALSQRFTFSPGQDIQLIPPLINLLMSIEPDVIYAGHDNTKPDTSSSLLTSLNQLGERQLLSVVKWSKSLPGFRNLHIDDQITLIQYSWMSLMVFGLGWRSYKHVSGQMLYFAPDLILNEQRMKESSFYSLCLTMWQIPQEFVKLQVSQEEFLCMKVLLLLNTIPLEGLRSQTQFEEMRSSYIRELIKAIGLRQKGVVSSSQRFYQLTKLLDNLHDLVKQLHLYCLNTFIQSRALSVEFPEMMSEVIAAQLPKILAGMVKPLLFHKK
Sequence of Estrogen receptor (Homo sapiens) + Estrogen receptor beta (Homo sapiens) (P03372 whole entry, looked up, the tested form may be a part): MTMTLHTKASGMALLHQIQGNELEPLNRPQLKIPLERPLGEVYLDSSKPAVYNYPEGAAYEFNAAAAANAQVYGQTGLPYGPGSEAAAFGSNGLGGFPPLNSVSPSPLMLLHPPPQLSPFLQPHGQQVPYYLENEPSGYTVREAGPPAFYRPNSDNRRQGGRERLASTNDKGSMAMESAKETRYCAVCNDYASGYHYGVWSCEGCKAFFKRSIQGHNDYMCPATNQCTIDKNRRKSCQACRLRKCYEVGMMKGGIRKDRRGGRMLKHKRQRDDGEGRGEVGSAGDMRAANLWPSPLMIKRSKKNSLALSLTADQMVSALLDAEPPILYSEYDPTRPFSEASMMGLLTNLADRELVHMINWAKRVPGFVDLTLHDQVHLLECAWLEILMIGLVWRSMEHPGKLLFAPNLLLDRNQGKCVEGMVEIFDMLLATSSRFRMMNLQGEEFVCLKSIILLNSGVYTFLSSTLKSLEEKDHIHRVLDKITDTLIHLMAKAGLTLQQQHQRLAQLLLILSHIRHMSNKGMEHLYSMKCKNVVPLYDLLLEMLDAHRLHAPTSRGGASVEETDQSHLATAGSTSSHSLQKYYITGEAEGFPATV
Sequence of Estrogen receptor (Homo sapiens) + Estrogen receptor beta (Homo sapiens) (Q92731 whole entry, looked up, the tested form may be a part): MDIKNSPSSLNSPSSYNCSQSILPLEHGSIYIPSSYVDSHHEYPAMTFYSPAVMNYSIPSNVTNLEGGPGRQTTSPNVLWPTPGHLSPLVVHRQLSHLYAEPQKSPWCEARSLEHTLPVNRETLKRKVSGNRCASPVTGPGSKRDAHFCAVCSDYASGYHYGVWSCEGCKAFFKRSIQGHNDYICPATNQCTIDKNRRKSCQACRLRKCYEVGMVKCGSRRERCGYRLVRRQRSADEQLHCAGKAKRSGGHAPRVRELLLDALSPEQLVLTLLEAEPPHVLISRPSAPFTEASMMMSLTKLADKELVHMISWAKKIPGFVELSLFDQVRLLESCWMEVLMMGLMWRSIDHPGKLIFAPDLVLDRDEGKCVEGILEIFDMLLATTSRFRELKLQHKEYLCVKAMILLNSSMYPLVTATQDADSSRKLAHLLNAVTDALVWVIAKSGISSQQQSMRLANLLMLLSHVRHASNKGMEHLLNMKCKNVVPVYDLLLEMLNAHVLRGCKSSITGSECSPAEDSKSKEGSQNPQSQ
Sequence of human Phosphatase and Tensin Homolog (PTEN), PTEN (gene 5728) (P60484 whole entry, looked up): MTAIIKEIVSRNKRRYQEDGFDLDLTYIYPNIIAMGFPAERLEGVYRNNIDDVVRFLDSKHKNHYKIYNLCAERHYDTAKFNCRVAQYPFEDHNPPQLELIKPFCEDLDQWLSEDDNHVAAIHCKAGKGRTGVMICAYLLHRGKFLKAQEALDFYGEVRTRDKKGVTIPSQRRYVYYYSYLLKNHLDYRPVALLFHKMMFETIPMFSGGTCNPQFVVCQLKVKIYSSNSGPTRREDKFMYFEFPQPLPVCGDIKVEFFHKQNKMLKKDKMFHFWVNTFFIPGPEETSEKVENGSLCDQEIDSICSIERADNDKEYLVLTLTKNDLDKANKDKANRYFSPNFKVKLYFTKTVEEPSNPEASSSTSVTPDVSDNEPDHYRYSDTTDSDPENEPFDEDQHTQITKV
Sequence of chicken Estrogen Receptor (ESR1), ESR1 (gene 396099) (P06212 whole entry, looked up, the tested form may be a part): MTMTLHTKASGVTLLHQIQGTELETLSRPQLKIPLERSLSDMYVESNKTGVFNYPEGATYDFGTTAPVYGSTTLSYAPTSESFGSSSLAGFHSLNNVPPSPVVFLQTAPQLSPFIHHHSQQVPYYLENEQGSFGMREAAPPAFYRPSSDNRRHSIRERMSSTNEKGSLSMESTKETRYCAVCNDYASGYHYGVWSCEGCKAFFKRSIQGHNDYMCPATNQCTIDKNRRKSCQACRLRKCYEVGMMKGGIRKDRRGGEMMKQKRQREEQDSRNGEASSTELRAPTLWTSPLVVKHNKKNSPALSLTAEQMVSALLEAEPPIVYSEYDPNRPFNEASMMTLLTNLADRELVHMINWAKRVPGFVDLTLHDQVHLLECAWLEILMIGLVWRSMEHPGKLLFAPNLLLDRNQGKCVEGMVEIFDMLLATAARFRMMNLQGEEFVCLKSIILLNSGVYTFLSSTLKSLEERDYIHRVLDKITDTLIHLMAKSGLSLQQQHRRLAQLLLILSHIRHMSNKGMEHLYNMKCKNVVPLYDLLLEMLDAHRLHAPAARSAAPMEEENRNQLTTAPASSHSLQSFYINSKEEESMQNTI
Sequence of human Thyroid hormone Receptor beta (TRb), THRB (gene 7068) (P10828 whole entry, looked up, the tested form may be a part): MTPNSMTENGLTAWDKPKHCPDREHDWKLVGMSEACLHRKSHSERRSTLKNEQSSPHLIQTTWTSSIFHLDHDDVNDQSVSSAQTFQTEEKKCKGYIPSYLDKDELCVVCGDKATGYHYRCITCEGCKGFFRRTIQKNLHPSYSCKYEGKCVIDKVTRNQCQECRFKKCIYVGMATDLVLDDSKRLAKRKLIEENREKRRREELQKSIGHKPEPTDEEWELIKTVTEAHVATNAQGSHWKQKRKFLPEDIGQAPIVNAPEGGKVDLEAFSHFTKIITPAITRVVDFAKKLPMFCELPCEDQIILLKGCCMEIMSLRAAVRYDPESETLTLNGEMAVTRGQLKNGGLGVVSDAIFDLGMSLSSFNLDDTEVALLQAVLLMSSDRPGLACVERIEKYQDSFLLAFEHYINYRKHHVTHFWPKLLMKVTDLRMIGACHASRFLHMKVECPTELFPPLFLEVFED

CNC(=O)Oc1cc(C)c(SC)c(C)c1
AC50 [1]: 37.7 µM (active) | AC50 [2]: 36 µM (active)

CC(C)(c1cc(Cl)c(O)c(Cl)c1)c1cc(Cl)c(O)c(Cl)c1
AC50 [3]: 24.3 µM (active) | AC50 [4]: 23.9 µM (active) | AC50 [5]: 17.9 µM (active) | AC50 [6]: 25.7 µM (active) | outcome [7]: inactive | outcome [8]: inactive | outcome [9]: inactive | AC50 [10]: 100 µM (active)

Cl/C=C\CCl
outcome [11]: inactive

O=[N+]([O-])c1ccc(Cl)cc1
outcome [12]: inactive

c1ccc2c(c1)CCCC2
outcome [13]: inactive

Cc1cc(C)c(C2=C(OC(=O)CC(C)(C)C)C3(CCCC3)OC2=O)c(C)c1
outcome [13]: inactive

CCC1CCC(=O)O1 (centres undefined)
outcome [10]: inactive

CC(=O)c1cc2c(cc1C)C(C)(C)C(C)CC2(C)C (centres undefined)
AC50 [3]: 59.7 µM (active) | outcome [4]: inactive | AC50 [5]: 145 µM (active) | AC50 [6]: 26.7 µM (active) | outcome [7]: inactive | outcome [8]: inactive | outcome [9]: inactive

O=[N+]([O-])c1cc(C(F)(F)F)c(Cl)c([N+](=O)[O-])c1Cl
outcome [14]: inactive

O=C(O)c1cc[c]([Hg][Cl])cc1
outcome [14]: inactive

O=C1C(Cl)=C(Cl)C(=O)C(Cl)=C1Cl
outcome [15]: inactive

C=COCCCl
outcome [16]: inactive

ClC1=C(Cl)[C@]2(Cl)[C@@H]3[C@@H](Cl)[C@H](Cl)C[C@@H]3[C@@]1(Cl)C2(Cl)Cl
outcome [11]: inactive | outcome [16]: inactive

CC(C)CCCCCCCOP(=O)(Oc1ccccc1)Oc1ccccc1
outcome [17]: inactive
